# Test results: the supplement of paper PMC8728848
# Only a selection was taken, and the strongest signals are over-represented in it overall.
# B1: LF82 (Escherichia coli) (protein)
# chain: ADWGPCRTASGDPFIFVTSFTKNIQNPTDNVTGQTYPDFYQWALGDKYSGVCECPSPNPTEARPTLYKTESTLAAGHNSTYFKITNNLEVSTRVYIANVGNVQVPFINKSNSQPGRECDQPTFGWTTGSKGQLSLYIAKPFVGEQNIPQTIIVSVFGTKKENVYSSVPISQVLLSGKVTVTQGCELAAGTSLDIDFGEYQAHDFKGRTGQPPQNVQKIQKELTFNCTNISDGVHIYLSLEGTPNAAYPSAISLGNADVGAVIEDGKGNILKPNDSNSLLEMNPGSLYEYVKRKVTTTITAYPVSTTGKLPAAGDYSGVATMHVELDGGGGGGGGGGATTDLGAKGTLKFSLKISQGHHHHHH
# Assays:
# Assay in all cases: glycan array binding signal (z-score within array); higher = stronger binding
# Conditions in all cases: glycan notation: IUPAC condensed, linker removed
# [1] = target: Fuc(a1-2)Gal(b1-3)GalNAc(b1-4)[Neu5Ac(a2-3)]Gal(b1-4)Glc
# Outline: (§1)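 The binding signal is a Z-score computed within each array and averaged over linkers. Arrays of the same protein sequence at different concentrations or buffers were also averaged together. Data originate from 3228 arrays in the Consortium for Functional Glycomics database, kept only where the protein sequence was available.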
# [2] = target: Fuc(a1-2)Gal(b1-3)GlcNAc6S
# Outline: as §1
# [3] = target: Fuc(a1-2)[Gal(a1-3)]Gal(b1-3)GlcNAc
# Outline: as §1
# [4] = target: Fuc(a1-2)[Gal(a1-3)]Gal(b1-3)GlcNAc(b1-2)Man(a1-3)[Fuc(a1-2)[Gal(a1-3)]Gal(b1-3)GlcNAc(b1-2)Man(a1-6)]Man(b1-4)GlcNAc(b1-4)[Fuc(a1-6)]GlcNAc
# Outline: as §1
# [5] = target: Fuc(a1-2)[GalNAc(a1-3)]Gal(b1-3)GlcNAc(b1-6)GalNAc
# Outline: as §1
# [6] = target: Fuc(a1-2)[GalNAc(a1-3)]Gal(b1-4)Glc
# Outline: as §1
# [7] = target: Fuc(a1-3)[Gal(b1-4)]GlcNAc(b1-6)[Gal(b1-3)GlcNAc(b1-3)]Gal(b1-4)Glc
# Outline: as §1
# [8] = target: Fuc(a1-3)[Gal3S(b1-4)]Glc
# Outline: as §1
# Fuc(a1-4)GlcNAc = target: Fuc(a1-4)GlcNAc
# Outline: as §1
# Gal(a1-3)Gal(b1-3)GlcNAc = target: Gal(a1-3)Gal(b1-3)GlcNAc
# Outline: as §1
# [9] = target: Gal(a1-3)Gal(b1-3)[Fuc(a1-4)]GlcNAc(b1-2)Man(a1-3)[Gal(a1-3)Gal(b1-3)[Fuc(a1-4)]GlcNAc(b1-2)Man(a1-6)]Man(b1-4)GlcNAc(b1-4)GlcNAc
# Outline: as §1
# [10] = target: Gal(a1-3)Gal(b1-4)[Fuc(a1-3)]GlcNAc
# Outline: as §1
# [11] = target: Gal(a1-3)Gal(b1-4)[Fuc(a1-3)]GlcNAc(b1-2)Man(a1-3)[Gal(a1-3)Gal(b1-4)[Fuc(a1-3)]GlcNAc(b1-2)Man(a1-6)]Man(b1-4)GlcNAc(b1-4)GlcNAc
# Outline: as §1
# [12] = target: Gal(b1-3)[Fuc(a1-4)]GlcNAc(b1-2)Man(a1-3)[Gal(b1-3)[Fuc(a1-4)]GlcNAc(b1-2)Man(a1-6)]Man(b1-4)GlcNAc(b1-4)[Fuc(a1-6)]GlcNAc
# Outline: as §1
# [13] = target: Gal(b1-4)GlcNAc(b1-2)Man(a1-6)Man(b1-4)GlcNAc(b1-4)GlcNAc
# Outline: as §1
# [14] = target: Gal(b1-4)GlcNAc(b1-3)Gal(b1-4)GlcNAc
# Outline: as §1
# [15] = target: Gal(b1-4)GlcNAc(b1-3)Gal(b1-4)GlcNAc(b1-2)[Gal(b1-4)GlcNAc(b1-3)Gal(b1-4)GlcNAc(b1-6)]Man(a1-6)[Gal(b1-4)GlcNAc(b1-3)Gal(b1-4)GlcNAc(b1-2)Man(a1-3)]Man(b1-4)GlcNAc(b1-4)[Fuc(a1-6)]GlcNAc
# Outline: as §1
# [16] = target: Gal(b1-4)GlcNAc(b1-3)Gal(b1-4)GlcNAc(b1-3)Gal(b1-4)GlcNAc(b1-3)Gal(b1-4)GlcNAc(b1-3)Gal(b1-4)GlcNAc(b1-2)[Gal(b1-4)GlcNAc(b1-3)Gal(b1-4)GlcNAc(b1-3)Gal(b1-4)GlcNAc(b1-3)Gal(b1-4)GlcNAc(b1-3)Gal(b1-4)GlcNAc(b1-6)]Man(a1-6)[Gal(b1-4)GlcNAc(b1-3)Gal(b1-4)GlcNAc(b1-3)Gal(b1-4)GlcNAc(b1-3)Gal(b1-4)GlcNAc(b1-3)Gal(b1-4)GlcNAc(b1-2)Man(a1-3)]Man(b1-4)GlcNAc(b1-4)[Fuc(a1-6)]GlcNAc
# Outline: as §1
# [17] = target: Gal(b1-4)GlcNAc(b1-6)Gal(b1-4)GlcNAc
# Outline: as §1
# [18] = target: Gal3S(b1-4)[Fuc(a1-3)]Glc6S
# Outline: as §1
# GalNAc(a1-3)Gal = target: GalNAc(a1-3)Gal
# Outline: as §1
# [19] = target: GalNAc(a1-3)GalNAc(b1-3)Gal(a1-4)Gal(b1-4)GlcNAc
# Outline: as §1
# [20] = target: GalNAc(b1-4)GlcNAc(b1-2)Man
# Outline: as §1
# [21] = target: GalNAc(b1-4)GlcNAc(b1-2)Man(a1-3)[GalNAc(b1-4)GlcNAc(b1-2)Man(a1-6)]Man(b1-4)GlcNAc(b1-4)GlcNAc
# Outline: as §1
# [22] = target: Glc(a1-4)Glc(a1-4)Glc(a1-4)Glc
# Outline: as §1
# [23] = target: GlcNAc(a1-4)Gal(b1-4)GlcNAc
# Outline: as §1
# [24] = target: GlcNAc(a1-4)Gal(b1-4)GlcNAc(b1-3)Gal(b1-4)[Fuc(a1-3)]GlcNAc(b1-3)Gal(b1-4)[Fuc(a1-3)]GlcNAc
# Outline: as §1
# [25] = target: GlcNAc(b1-2)Man(a1-3)[GlcNAc(b1-2)Man(a1-6)]Man(b1-4)GlcNAc(b1-4)GlcNAc
# Outline: as §1
binder,measurement,setting,value
B1,glycan array binding signal (z-score),[1],3.03
same,glycan array binding signal (z-score),[2],2.87
same,glycan array binding signal (z-score),[3],-0.338
same,glycan array binding signal (z-score),[4],3.84
same,glycan array binding signal (z-score),[5],1.19
same,glycan array binding signal (z-score),[6],-0.933
same,glycan array binding signal (z-score),[7],-1.03
same,glycan array binding signal (z-score),[8],0.085
same,glycan array binding signal (z-score),Fuc(a1-4)GlcNAc,-0.348
same,glycan array binding signal (z-score),Gal(a1-3)Gal(b1-3)GlcNAc,-0.354
same,glycan array binding signal (z-score),[9],0.456
same,glycan array binding signal (z-score),[10],-1.48
same,glycan array binding signal (z-score),[11],1.79
same,glycan array binding signal (z-score),[12],0.378
same,glycan array binding signal (z-score),[13],4.95
same,glycan array binding signal (z-score),[14],-1.12
same,glycan array binding signal (z-score),[15],2.68
same,glycan array binding signal (z-score),[16],3.2
same,glycan array binding signal (z-score),[17],-0.202
same,glycan array binding signal (z-score),[18],-0.55
same,glycan array binding signal (z-score),GalNAc(a1-3)Gal,-0.316
same,glycan array binding signal (z-score),[19],-0.744
same,glycan array binding signal (z-score),[20],0.518
same,glycan array binding signal (z-score),[21],-0.272
same,glycan array binding signal (z-score),[22],1.21
same,glycan array binding signal (z-score),[23],2.49
same,glycan array binding signal (z-score),[24],3.63
same,glycan array binding signal (z-score),[25],-0.657
